In PubChem BioAssay:

Key:
[1] = NFkB reporter suppression in cystic fibrosis bronchial cells – cell-based, uHTS hits, panel, cytotoxicity readout, dose response (AID 624344); conditions: CF bronchial epithelial cells, PAF-induced NFkB reporter inhibition, with PAF, run 1; at 79 µM (top of the series) unless noted
[2] = as above; conditions: CF bronchial epithelial cells, PAF-induced NFkB reporter inhibition, with PAF, run 2; at 79 µM (top of the series) unless noted
Cytotoxicity = test: as above; conditions: CF bronchial epithelial cells; run 1, at 19.8 µM (top of the series)
[3] = target: Tumor necrosis factor receptor superfamily member 10B (Homo sapiens) (UniProt O14763); test: viability loss of caspase-8 NB7 cells with TRAIL – with/without TRAIL, luminescence panel, confirmation (AID 651596); conditions: NB7 neuroblastoma + caspase-8, TRAIL sensitization, NB7 Caspase-8, with TRAIL, mean of runs, at 10 µM, stronger effect = higher value
Tumor necrosis factor receptor superfamily member 10B (Homo sapiens), sequence (O14763 whole entry, looked up): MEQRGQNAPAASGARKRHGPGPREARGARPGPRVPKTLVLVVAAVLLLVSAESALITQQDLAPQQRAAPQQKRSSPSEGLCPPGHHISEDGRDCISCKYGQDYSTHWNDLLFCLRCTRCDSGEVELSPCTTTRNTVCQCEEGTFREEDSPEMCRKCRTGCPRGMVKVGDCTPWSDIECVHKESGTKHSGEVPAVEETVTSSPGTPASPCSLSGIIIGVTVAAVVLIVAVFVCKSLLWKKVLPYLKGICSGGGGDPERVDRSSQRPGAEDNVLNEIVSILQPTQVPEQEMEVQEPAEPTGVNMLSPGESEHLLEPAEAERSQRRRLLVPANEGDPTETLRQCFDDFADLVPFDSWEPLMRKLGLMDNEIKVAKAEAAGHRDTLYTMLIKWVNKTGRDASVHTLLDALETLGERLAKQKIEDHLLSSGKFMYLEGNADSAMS

[4] = as above; conditions: NB7 neuroblastoma + caspase-8, without TRAIL, NB7 Caspase-8, without TRAIL, mean of runs, at 10 µM

## Cc1cc(C)c(O)c(CN(C)Cc2cc(Cl)cc(Cl)c2O)c1
[1]
  inhibition: 109%
[2]
  inhibition: 101%
Cytotoxicity
  inhibition: 12%

## Cc1cccc(N(Cc2cc(=O)[nH]c3ccccc23)C(=O)CCl)c1
[1]
  inhibition: 95.1%
[2]
  inhibition: 90.7%
[3]
  activity: 98.3%
[4]
  activity: 98.5%

## CC(=O)c1c(C)n(-c2ccc(C)cc2C)c2ccc(O)cc12
[1]
  inhibition: 106%
[2]
  inhibition: 64%

## COc1ccc(COc2cc(-c3cccc(OC)c3)nc3ccc(NC(=O)c4cccnc4)cc23)cc1
[1]
  inhibition: 98.7%
[2]
  inhibition: 95.2%

## C=C1C(=O)[C@]23C[C@H]1CC[C@H]2[C@]1(C)[C@@H](OC(C)=O)CC[C@@](C)(C(=O)O)[C@H]1C[C@@H]3O
[1]
  inhibition: 97.6%
[2]
  inhibition: 94%

## COc1cc(C(=O)c2cc3c(cc2C)OCO3)cc(OC)c1OC
[1]
  inhibition: 48.2%
[2]
  inhibition: 51.8%

## N#Cc1ccsc1NC(=O)c1ccc(Cl)c([N+](=O)[O-])c1
[1]
  inhibition: 74%
[2]
  inhibition: 101%

## O=[N+]([O-])c1cccc(/C=N/Nc2cc(N3CCOCC3)ncn2)c1
[1]
  inhibition: 116%
[2]
  inhibition: 102%

## NC(N)=NN=C(c1ccc(F)cc1)c1ccc(C(F)(F)F)cc1
[1]
  inhibition: 108%
[2]
  inhibition: 117%

## Cc1ccc(Cl)cc1-c1cc(C(=O)NCc2cc(C(F)(F)F)cc(C(F)(F)F)c2)[nH]n1
[1]
  inhibition: 84.9%
[2]
  inhibition: 96.5%

## O=C(NCCC1=CCCCC1)c1coc(=O)c(Br)c1
[1]
  inhibition: 79.7%
[2]
  inhibition: 74.3%
[3]
  activity: 76.4%
[4]
  activity: 22.7%

## C#CCN(C[C@@H]1[C@@H](OC(=O)NCc2ccco2)[C@@H](OC(=O)NCc2ccco2)Cn2c(=O)ccc(=O)n21)S(=O)(=O)c1ccc(C)cc1
[1]
  inhibition: 98.7%
[2]
  inhibition: 111%

## CCN(CC(=O)Nc1ccc(OC)cc1)C(=O)c1cc(-c2cccs2)nn1-c1ccccc1
[1]
  inhibition: 99.6%
[2]
  inhibition: 98.4%

## CCOC(=O)C1=C(CC)Nc2ccccc2N=C1NC(=O)Nc1ccc(Cl)c(Cl)c1
[1]
  inhibition: 113%
[2]
  inhibition: 103%
[3]
  activity: 63.9%
[4]
  activity: 64.3%

## O=C(Nc1ccc(OCC(=O)N2CCOCC2)cc1)c1cncc(Br)c1
[1]
  inhibition: 90.4%
[2]
  inhibition: 98.9%

## COc1cc(NC(=O)c2cc3ccccc3cc2OC)ccc1NC(=O)c1cccs1
[1]
  inhibition: 98.1%
[2]
  inhibition: 107%

## O=C(Nc1cccnc1)c1sc2cccc(F)c2c1Cl
[1]
  inhibition: 76.8%
[2]
  inhibition: 92.7%

## Cc1c(C(=O)OCC(C)C)[nH]c2c1C(=O)CC(c1ccco1)C2 (stereo unspecified)
[1]
  inhibition: 97.4%
[2]
  inhibition: 61.5%

## Cc1cccc(NC(=O)c2nc[nH]c2C(=O)NCCCNC(=O)c2[nH]cnc2C(=O)Nc2cccc(C)c2)c1
[1]
  inhibition: 97.6%
[2]
  inhibition: 75.5%

## COc1cc(NC(=O)Cn2ncc(Cl)c(Cl)c2=O)c(C)cc1[N+](=O)[O-]
[1]
  inhibition: 97.1%
[2]
  inhibition: 91.1%
[3]
  activity: 99.2%
[4]
  activity: 99.3%

## O=C(Nc1ccc2ccccc2c1)c1ccccc1O
[1]
  inhibition: 102%
[2]
  inhibition: 90.4%
[3]
  activity: 64.2%
[4]
  activity: 52.8%

## COc1ccc(CN(C(=O)CSc2nnc(-c3c[nH]c4ccccc34)o2)c2ccc(F)cc2)cc1OC
[1]
  inhibition: 101%
[2]
  inhibition: 103%

## CN1CCC(OC(=O)c2cc3cc(Cl)cc(Cl)c3oc2=O)CC1
[1]
  inhibition: 108%
[2]
  inhibition: 97.8%

## CCOc1ccc(Nc2ncnc3ccc([N+](=O)[O-])cc23)cc1
[1]
  inhibition: 102%
[2]
  inhibition: 107%

## C=CC[C@@H](CC(=O)N(CCO)Cc1ccccc1)C(=O)NC[C@H](OC(=O)[C@@H](CC=C)Cc1ccc(F)cc1)c1ccccc1
[1]
  inhibition: 110%
[2]
  inhibition: 102%

## C/C(=N/NC(=O)c1cccs1)c1ccc(NC(=O)COc2ccc(Cl)cc2)cc1
[1]
  inhibition: 87%
[2]
  inhibition: 72.9%

## COc1ccc(-c2nc(N3CCOCC3)nc3n[nH]c(N)c23)cc1
[1]
  inhibition: 117%
[2]
  inhibition: 104%

## O=C(Nc1cccc(Cl)c1)Nc1cc(S(=O)(=O)N2CCCCC2)ccc1Cl
[1]
  inhibition: 117%
[2]
  inhibition: 97.2%

## CCCn1c(-c2nonc2N)nc2ccccc21
[1]
  inhibition: 99.6%
[2]
  inhibition: 95.5%

## CC1(Cc2cccc(F)c2)C(=O)Nc2ccc(-c3cccnc3)cc21 (stereo unspecified)
[1]
  inhibition: 112%
[2]
  inhibition: 98.2%

## Cn1ncc2c(O/N=C(\N)c3ccc(C(C)(C)C)cc3)ncnc21
[1]
  inhibition: 101%
[2]
  inhibition: 112%
[3]
  activity: 98.5%
[4]
  activity: 98.8%

## Clc1ccc(-c2csc3ncnc(N4CCc5ccccc5C4)c23)cc1
[1]
  inhibition: 103%
[2]
  inhibition: 112%

## COc1ccccc1NS(=O)(=O)c1cccc(-n2c(O)c(C=Nc3ccccc3C(=O)O)c3ccccc3c2=O)c1
[1]
  inhibition: 105%
[2]
  inhibition: 85%

## COc1ccc(C(=O)Nc2cccc(NC(=O)c3ccc(OC)c(OC)c3)n2)cc1OC
[1]
  inhibition: 106%
[2]
  inhibition: 102%
